Shown are actives, neighbours in structure and some others; about 21% of the full set was active somewhere.
Pf growth 48h – inhibits P. falciparum growth in the first generation, 48 h; P. falciparum luciferase growth in erythrocytes, 48 h; Potency, µM (highest dose often 28.7 µM), without a hit: at the top dose activity change, negative = inhibition, hits mostly inhibitors; 310,000 tested, 5.9% active; AID 504832; also: potency is read from the fitted curve at half-maximal effect; % is scaled to controls: 0 for no effect and ±100 for the full control effect
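Here the parasites carry a stable luciferase gene and grow inside erythrocytes in Albumax-based RPMI medium with compound for one erythrocytic cycle. Activity is scored as loss of luminescent signal.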
HCV inh – inhibitors of hepatitis C virus infection; Huh7.5.1 HCVcc-Cre infection, luciferase reporter, 44 h; Potency, µM (titrated, usually from 41.8 µM), without a hit: top-dose activity change, negative = inhibition, hits mostly inhibitors; 340,000 tested, 3.4% active; AID 651820; also: potency is read from the fitted curve at half-maximal effect; % is scaled to controls: 0 for no effect and ±100 for the full control effect
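Luciferase read-out (15 sec integration) after a 15 min room-temperature substrate step quantifies HCVcc-Cre infection. Cells, 1,000 per well, had compound added 4 h post-plating, then virus at ~0.5 moi, and were cultured 44 h.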
Pf growth 96h – inhibits malaria parasite growth, 96 h | 320,000 tested, 6.9% active | Potency, µM (highest dose often 28.7 µM), for the others: at the top dose activity change, negative = inhibition, usual class: inhibitors | P. falciparum luciferase reporter growth, 96 h | AID 504834; also: potency is read from the fitted curve at half-maximal effect; % is scaled to controls: 0 for no effect and ±100 for the full control effect
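Parasite growth measured via integrated firefly luciferase reporter in P. falciparum. Infected erythrocytes at 2% hematocrit, 0.05% parasitemia final were treated 96 hours at 37 C under 5% CO2, and luminescence was read.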
Shiga inhibitor – inhibitors of Shiga toxin in Vero cells | Vero cells, Shiga toxin protein synthesis inhibition reporter | inhibition, % at 38.7 µM | 290,000 tested, 9.2% active; in the data active = inhibition mostly above about 28%, no sharp cut-off; inactive = mostly below about 43%; also: 0% is about no effect
HCMV antiviral – human cytomegalovirus inhibition; HFF cells, HCMV-luciferase reporter, 72 h; hits give low values; activity change, negative = inhibition, % at 57.5 µM; 410,000 tested, 4.5% active; AID 1259415; in the data active = activity change below about -60%; inconclusive = no clear call, values can overlap the other calls; inactive = above about -39%; also: % is scaled to controls: 0 for no effect and ±100 for the full control effect
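Two-dose cell screen: HFF monolayers treated with compounds and infected with luciferase-expressing HCMV at 1 PFU/cell, 72 h at 37C, then lysed for luciferase measurement.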
Cycloheximide cs – counter-screen hit for Shiga toxin inhibitors, cycloheximide | cell reporter, cycloheximide protein synthesis inhibition counterscreen | max response, % | 300,000 tested, 12% active | AID 2314; in the data active = max response mostly above about 13%, no sharp cut-off; inactive = mostly below about 14%; also: read at 38.3 µM for the half of the compounds with a filed dose; 0% is about no effect
Active calls of the source: *; i = inactive; ? = inconclusive; / = no result shown; + = active, no number; [ ] = dose if it differs, or a comment. Unless noted, calls follow the shape of the dose curve; as a rule, active = well fitted inhibition curve with a large enough effect; inconclusive = small, poorly fitted or top-dose-only effect, or another doubt; inactive = no such curve, though single readings can be large or run the other way.

SMILES | Pf growth 48h | HCV inh | Pf growth 96h | Shiga inhibitor | HCMV antiviral | Cycloheximide cs
CC1=CC(C)(C)N(C(=O)CNC2CCCCC2)c2cc(C)ccc21 | 9.3µM* | 4% | ? | -12 | -40 | 6
CCC(=NC(C)c1ccccc1)c1c(O)n(C)c(=O)n(C)c1=O (stereo not given) | -11% | 5.6µM* | -4% | -12 | ? | 2
CCN1CCCC1CNC(=O)C(=O)NC(C)C (stereo not given) | 40% | 22% | 19% | -7 | -34 | 10
Cc1cc(SCc2ccccc2Cl)nc(=O)[nH]1 | 15% | -2% | -22% | -20 | -2 | 2
S=C(NCc1cccnc1)Nc1ccc(Cl)c(Cl)c1 | -31% | -28% | ? | 5 | ? | 3
COc1ccccc1CC(=O)Nc1ccc(S(=O)(=O)N2CCOCC2)cc1 | -19% | ? | 29% | -4 | 18 | -7
Cc1cc(C)cc(OCC(=O)Nc2nc(-c3cccnc3)cs2)c1 | ? | ? | 15µM* | -8 | 18 | -3
CC(=O)c1ccc(OCCCCCCCOc2ccc(C(C)=O)cc2)cc1 | -3% | 5% | ? | / | / | 3
CSc1ccc(CCNC(=O)CN2C(=O)COc3ccc(S(=O)(=O)N4CCCCCC4)cc32)cc1 | / | / | / | / | -17 | /
O=C(NCc1ccco1)c1sc2cc(Cl)ccc2c1Cl | 18% | ? | i | 58* | 26 | 34*
CCOC(=O)c1ccc(N2Cc3ccccc3C2)cc1O | 4.1µM* | ? | 2% | 65* | 58 | 46*
COc1ccc(Nc2cc(O)c3ncccc3c2)cc1 | 0.47µM* | / | 0.41µM* | / | / | /
COc1ccc(CNC(=S)N2CCN(S(=O)(=O)c3cccc(F)c3)CC2)cc1 | ? | 18% | 3.3µM* | 2 | ? | -3
Cc1ccc(OCC(=O)Nc2ccc3c(c2)OC(F)(F)O3)c([N+](=O)[O-])n1 | 22% | -4% | 60% | -7 | -25 | -1
NC(=O)CC(NC(=O)c1ccccc1)c1ccc(N2CCC(Cc3ccccc3)CC2)c([N+](=O)[O-])c1 (stereo not given) | -26% | ? | 4% | -8 | -67* | -2
Cc1ccc(NC(=O)c2oc3ccc4c(c3c2C)C(=O)CC(C)(C)O4)c(C)c1 | / | / | / | / | 41 | /
O=C(/C=C\Nc1ccc(S(=O)(=O)Nc2ncccn2)cc1)c1ccccc1 | 18% | -16% | 32% | 142* | 75 | 51*
CC1=C(c2ccc(C)c(C)c2)S(=O)(=O)N=C1N1CCC(C(=O)Nc2ccc(Cl)cc2)CC1 | / | / | / | / | -84* | /
CC1Cn2c(C(=O)NCCc3ccc(Cl)cc3)cc3cccc(c32)S1 (stereo not given) | / | / | / | / | 0 | /
CNc1oc(-c2ccc(OCc3ccccc3)cc2)nc1C#N | 37% | ? | / | 38 | 5 | 24*
Oc1ccc(C=Nc2ccc3ncccc3c2)c(O)c1 | ? | / | -6%[5.75 µM] | 106* | / | 56*
Cc1ccc(Nc2nnc(SCC(=O)Nc3cccnc3Cl)s2)cc1C | -7% | -12% | -24% | 52* | -32 | 27*
COC(=O)CC1C(=O)NCCN1C(=O)CSc1nc2cc(Cl)ccc2o1 (stereo not given) | 0% | 13% | 11% | -15 | -16 | -4
COc1ccc(C(=O)Nc2cccc(NC(C)=O)c2)cc1OC | 23% | 4% | ? | -14 | -10 | -2
CCCCC(=O)NC(c1ccc(Cl)cc1Cl)c1ccc2cccnc2c1O (stereo not given) | 1.9µM* | ? | 15% | 6 | -104* | 7
SMILES | Pf growth 48h | HCV inh | Pf growth 96h | Shiga inhibitor | HCMV antiviral | Cycloheximide cs
COc1cc([C@@H]2c3cc4c(cc3[C@H](O)[C@H]3COC(=O)[C@H]23)OCO4)cc(OC)c1OC | 15µM* | ? | 1.1µM* | -16 | / | -3
CC1=C(C(=O)Nc2cc(C(=O)N3CCN(c4cccc(C)c4C)CC3)ccc2C)SCCO1 | -13% | 11µM* | 10µM* | -6 | -37 | -8
O=C(N/N=C/c1ccc[nH]1)c1ccc2c(c1)OCO2 | 177% | 13µM* | 122% | 109* | 52 | 37*
O=C(CCl)Nc1cccc(S(=O)(=O)NC2=NCCC2)c1 | 3.3µM* | 13µM* | 4.7µM* | -7 | -100* | 10
O=C(C[C@@H]1C/C=C/CC[C@H](Cc2ccc(F)cc2)C(=O)OC[C@@H](Cc2ccccc2)NC1=O)N[C@H](CO)Cc1ccccc1 | / | ? | / | / | -99* | /
O=C(C1CCOCC1)N1CC(=O)N2[C@H](CO)[C@H](c3ccc(-c4ccccc4F)cc3)[C@@H]2C1 | / | / | / | / | 9 | /
